Results filed as inconclusive are left out. Active and inactive are the calls of the source. Calls come from the whole dose curve; as a rule, active = well fitted curve in the direction sought with a large enough effect; inconclusive = small, poorly fitted or top-dose-only effect, or another doubt; inactive = no such curve, though single readings can be large or run the other way.
tested on: NanoLuc luciferase (engineered Oplophorus gracilirostris luciferase); assay: Confirmatory Nanoluciferase (NLuc) qHTS assay for identification of artifact compounds.; note: % of control where 0% means no effect; conditions: secreted NLuc in S16 cell medium, luminescence, 5 min; series mostly up to 39 µM
Procedure, shortened: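 Conditioned medium from NLuc-expressing S16 cells (diluted 1:55) as enzyme source; compounds 15 min at room temperature, then Nano-Glo substrate for 5 min. Luminescence normalized to no-enzyme and DMSO controls, fitted to 4-parameter Hill equation.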

Potency, inactive:
OCC(O)C(O)C(OC1OC(CO)C(O)C(O)C1O)C(O)CO (stereo not drawn), COc1ccc(NC(=O)c2csnn2)cc1Cl, Cc1ccc2nc(-c3cccnc3)c(Nc3ccccc3C)n2c1, COc1cccc(CNS(=O)(=O)c2cnc(N)nc2)c1, O=C(Nc1ccc2oc(-c3cccnc3)nc2c1)c1cc2ccccc2o1, COc1ccc(NC(=O)Cn2c(=O)n(CCc3ccccc3)c(=O)c3c4c(sc32)CCCC4)cc1, Cc1ccc(S(=O)(=O)c2nnn3c2nc(NCc2ccc(F)cc2)c2sccc23)cc1C, COC(=O)c1c(NC(=O)c2nc(SCc3cccc(C)c3)ncc2Cl)sc2c1CCCC2, CCCn1c(C)nc2c(N3CCCN(Cc4ccccc4)CC3)nc(C)nc21, CCOC(=O)c1c(S(=O)(=O)NCC(=O)Nc2ccc(F)cc2C)c(C)n(C)c1C, CCc1cccc(C)c1NC(=O)Cn1c(=O)n(-c2ccc(C)cc2)c(=O)c2c1cnn2C, CCOC(=O)N1CCN(S(=O)(=O)N2CCCC(C(=O)NCc3cccc(OC)c3)C2)CC1 (stereo not drawn), CCc1cccc(NC(=O)Cn2c(=O)n3nc(-c4cccc(F)c4)nc3c3ccccc32)c1, CCSc1ncc(Cl)c(C(=O)Nc2c(C(=O)Nc3cccc(C)c3)oc3ccccc23)n1, O=C(Nc1ccccn1)c1sc2ccc([N+](=O)[O-])cc2c1Cl, CCOc1ccccc1-n1nnc(-c2nc(-c3ccccc3)no2)c1N, CSc1ccc2nc(Nc3nnc(-c4cccs4)o3)sc2c1, Cc1ccc(NC(=O)c2ncn(-c3ccccc3)n2)c(Cl)c1, CCOC(=O)C1CCN(C(=O)Cn2c(=O)oc3cc(S(=O)(=O)N4CCC(C)CC4)ccc32)CC1, CN(C)c1ccc(CNC(=O)c2ccc3c(c2)N(C)C(=O)C2CCCCN32)cc1 (stereo not drawn), CCN(CCCNC(=O)CSc1cc(=O)n(C)c2ccccc12)c1ccccc1, CCCC[C@H]1C2=C3[C@@H](CC(C(=O)OC)=C[C@@H](C(=O)OC)[C@H]3C(C)(C)C2=O)n2c(=O)n(-c3ccccc3)c(=O)n21, CCOc1ccccc1C(=O)Nc1cccc2ccc(C)nc12, O=C(Nc1nnc(-c2ccco2)o1)c1ccc(Cl)c(Cl)c1, Cc1ccc(S(=O)(=O)N2CCN(c3nc(-c4cccs4)nc4cccnc34)CC2)cc1, COc1ccc(CC(=O)Nc2nc3c(s2)CCCC3)cc1, CN1C(=O)Cc2cc(S(=O)(=O)NCc3ccccc3Cl)ccc21

Activity change, negative = inhibition, inactive:
CC(C)C[C@H](NC(=O)[C@H](Cc1ccccc1)NC(=O)CNC(=O)CNC(=O)[C@@H](N)Cc1ccc(O)cc1)C(=O)N[C@@H](CCCN=C(N)N)C(=O)N[C@@H](CCCN=C(N)N)C(=O)N[C@@H](CCC(N)=O)C(=O)N[C@@H](Cc1ccccc1)C(=O)N[C@@H](CCCCN)C(=O)N[C@H](C(=O)N[C@H](C(=O)N[C@H](C(=O)O)[C@@H](C)O)C(C)C)C(C)C 9.86% [at 4.32 µM]
